An excerpt weighted towards active compounds, which were near 4.1% of everything screened.
PolyA inhibitor – yeast polyadenylation inhibition | activity score, % at 12 µM | S. cerevisiae SKY197-pL101 polyadenylation reporter, beta-gal luminescence; efflux-impaired pdr1/pdr3 knockout yeast; score 100 = 6 SD above DMSO | 300,000 tested, 0.02% active;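 active means lowest replicate activity score at least 50, where 100 means six control SD above control mean; inconclusive means lowest score under 50 but half or more replicates reach 50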;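 further: yeast exposed to compound for 9 h at 30 °C; higher score means more reporter readthrough which indicates perturbed polyadenylation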
DAX1 inh-1 – inhibitors of DAX1 repression of SF-1 activated StAR promoter | HEK293T StAR-luciferase reporter, SF-1/DAX-1 repression relief | inhibition, % at 6.8 µM | 370,000 tested, 1.1% active | AID 652010;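 active means inhibition above the mean over all tested compounds plus 3 SD, cut at about 3.6% in these data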;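 further: 0% = DAX-1 cells with DMSO and 100% = cells lacking DAX-1 with DMSO; higher inhibition means more luminescence from relief of DAX-1 repression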
hgDAF12 agonist – agonists of H. glycines DAF-12 nuclear receptor. AID 687014. HEK293 GAL4-hgDAF12 UAS-luciferase reporter, agonist luminescence; normalized to butyrate control. 370,000 tested, 1.8% active. activation, % at 6.8 µM;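 active means activation above a cutoff set at the mean of all screened compounds plus 3 SD, cut at about 10% in these data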;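 further: 0% = DMSO wells and 100% = sodium butyrate wells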
DAX1 inh-2 – inhibitors of human orphan nuclear receptor DAX1 (NR0B1); HEK293 Gal4-DAX1 luciferase reporter, luminescence; inhibition, % at 6.75 µM; 340,000 tested, 0.99% active; AID 504766;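 active means inhibition above the mean over all tested compounds plus 3 SD, cut at about 4.2% in these data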;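 further: 0% = DAX1-transfected cells with DMSO and 100% = empty-vector control cells with DMSO; inhibition shows as a rise in luminescence from relieved DAX1 repression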
Target sequence (P51843 207-470 limits assumed): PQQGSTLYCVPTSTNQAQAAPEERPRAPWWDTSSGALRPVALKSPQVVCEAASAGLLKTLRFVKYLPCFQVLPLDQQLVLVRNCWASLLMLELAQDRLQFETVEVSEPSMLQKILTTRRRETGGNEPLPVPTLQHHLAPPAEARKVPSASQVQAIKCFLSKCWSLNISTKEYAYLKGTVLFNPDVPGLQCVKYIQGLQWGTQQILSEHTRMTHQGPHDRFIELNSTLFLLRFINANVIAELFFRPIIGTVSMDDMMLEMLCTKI
ssDAF12 agonist – activators of S. stercoralis DAF-12 nuclear receptor; HEK293 ssDAF-12/GRIP1 lit1-tk-luc reporter, luminescence; % of 3 µM dafachronic acid response; activation, % at 6.8 µM; 370,000 tested, 1% active; AID 652126;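 active means activation above the mean over all tested compounds plus 3 SD, cut at about 0.9% in these data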;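 further: 0% = DMSO-only wells and 100% = 3 µM delta7-dafachronic acid wells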
hcDAF-12 act – activators of H. contortus DAF-12 nuclear receptor; 370,000 tested, 1.4% active; HEK293 hcDAF-12 lit1-tk-luc reporter, luminescence; 0% DMSO, 100% Δ7-dafachronic acid; AID 652067; activation, % at 6.8 µM;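 active means activation above the mean of all tested compounds plus 3 SD, cut at about 5.5% in these data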;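 further: 100% = response to 3 µM Δ7-dafachronic acid high control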
* = called active by the depositor; ? = inconclusive; / = no result shown.

SMILES	PolyA inhibitor	DAX1 inh-1	hgDAF12 agonist	DAX1 inh-2	ssDAF12 agonist	hcDAF-12 act
N#C/C(=C\c1ccc(OCc2ccc(C(=O)O)cc2)cc1)C(=O)NCc1ccccc1	11.2	0.4	-0.1	1.7	-1.3	0.4
Cc1ccccc1NC(=O)O[C@H]1CC[C@@]23CCCN2C(=O)CCC[C@H]3[C@H]1C	/	/	1.1	/	-1.4	-1.5
N/C(=N/OC(=O)c1ccccc1Cl)c1nonc1N	6.3	0.9	11.7*	3.3	-0.5	0.0
O=C(NCc1ccccc1)C(c1cc2ccccc2o1)n1c(=O)c(-c2ccccc2)nc2ccccc21 (stereo not drawn)	/	3.8*	5.4	/	0.5	4.1
c1ccc2oc(C3=NNC(=NC4CC4)SC3)cc2c1	-1.0	0.9	6.8	2.0	0.4	6.8*
O=C(NCCN1CCCC1)c1ccc2c(c1)N(Cc1cccc(Cl)c1)C(=O)c1ccccc1S2(=O)=O	-15.3	1.1	-0.4	-0.1	-1.1	6.2*
Cc1cccc(-c2cccc3c4c([nH]c23)[C@@H]2C[C@H]3[C@@H](CN2CC4)[C@H](C)ON3C)c1	/	-1.1	0.3	/	-1.1	2.1
Fc1cccc(Cn2ccc3ccc(-c4ccc5ccn(Cc6cccc(F)c6)c5c4)cc32)c1	/	-0.3	1.7	/	0.1	-2.5
CCc1cc2c(nc1CC)CCCN2S(=O)(=O)c1ccc(C(F)(F)F)cc1	/	-0.9	-0.6	/	-1.6	-1.6
CN(C)CCc1cc2c(c3c1ccc1ccccc13)OCO2	59.4*	-0.1	0.6	0.7	-0.5	1.0
C#CCOCCOCCOCCNc1nc(N2CCN(C(=O)[C@H](CCCCN)n3cc(C(N)CO)nn3)CC2)nc(N2CCN(C(=O)[C@H](CCCCN)n3cc(C(N)COC(=O)C(F)(F)F)nn3)CC2)n1 (stereo partly drawn)	1.1	/	/	/	/	/
CN1c2ccccc2Oc2nnc(N3CCN(Cc4ccccc4)CC3)cc21	3.3	0.2	10.4*	-2.6	-1.7	-0.8
CCCC(=O)Nc1nc2ccc(C(=O)OCC)cc2s1	25.7	-0.2	4.2	3.1	-1.1	0.5
N#CCC(=N)N1CCN(c2ccc(F)cc2)CC1	12.5	-0.6	-4.9	1.0	-1.6	-1.2
O=C(N/N=C/C1CCCCC1)c1cc(Cl)ccc1O	-25.6	0.5	0.4	0.4	-0.8	1.1
COc1ccccc1Cc1c(-c2ccc(C)cc2)nc2ccc(Cl)cn12	/	3.9*	8.4	/	-0.5	0.8
Cc1nc(-c2cc(-c3ccc(Cl)cc3)no2)cs1	?	0.6	3.0	4.5*	-0.8	0.2
COC(=O)c1sccc1OCc1cccc(OC)c1	-3.3	-0.8	0.8	0.7	-1.2	-0.2
O=C(CSc1nnc(-c2cccnc2)n1-c1ccccc1)Nc1ccc2c(c1)OCCO2	/	-2.2	2.9	/	-1.7	-3.2
Cc1cc(Cl)c2oc(C(=O)N(CCO)Cc3ccccc3)c(C)c2c1	-10.3	0.9	0.5	8.1*	-1.4	0.4
Cc1ccc2nc(SCC(=O)c3ccc4c(c3)OCO4)[nH]c2c1	25.3	1.2	2.7	0.2	0.3	-1.1
O=C(c1cc(-c2ccc(O)cc2)on1)N1CCN(c2ccc(F)cc2)CC1	9.1	-0.9	1.8	-1.0	-1.2	-1.1
CCOc1ccccc1NC(=O)c1ccc2nc[nH]c2c1	0.9	-0.2	0.5	4.4*	-1.5	-2.0
CN1Cc2nnn(CC3CCCCC3)c2-c2ccccc2S1(=O)=O	/	-0.2	-2.8	/	-1.4	-2.9
COC(=O)c1ccc2c(=O)n(CCCCCC(=O)NC3CCCCC3)c(=O)[nH]c2c1	/	2.3	2.1	/	-1.0	5.8*
SMILES	PolyA inhibitor	DAX1 inh-1	hgDAF12 agonist	DAX1 inh-2	ssDAF12 agonist	hcDAF-12 act
Cc1nc2ccc(S(=O)(=O)CCC(=O)NCCc3ccccc3)cc2s1	/	-0.5	2.8	/	-0.7	-0.9
CN(C)CCSc1nnc(-c2ccccc2)o1	10.8	0.9	4.3	1.6	-0.2	1.8
CCCn1c(C)cc(C(=O)Cn2nnc3ccccc3c2=O)c1C	-7.7	3.2	11.8*	1.0	0.2	3.5
COC(=O)C1CN(C2CC2)CCS(=O)(=O)N1Cc1cn(Cc2ccc(F)cc2)nn1 (stereo not drawn)	/	0.0	3.2	/	-1.2	-0.7
O=C(N/N=C/c1cccnc1)c1cc(-c2ccccc2)nc2ccccc12	27.7	-0.5	-0.1	-1.1	-1.3	-1.3
Nc1nc(CSc2nc3ccccc3[nH]2)cs1	-7.2	0.1	4.2	4.6*	0.2	4.2
COc1ccc(NC(=O)/C=C/c2ccc(F)cc2)cn1	-4.7	0.9	5.7	-0.2	-1.2	0.0
Cc1ccc(Cc2c(-c3ccccc3)nc3cc(C)c(Br)c(C)n23)cc1	/	-0.6	5.9	/	1.3*	2.5
Cc1cccc([C@H]2[C@@H]3C=CCC[C@@H]3C(=O)N2Cc2ccccc2)c1	/	3.8*	0.6	-1.3	-1.6	-0.2
CCOC(=O)c1ccc(NCc2nc3ccccc3n2C)cc1	-10.8	1.9	10.2	1.7	0.9*	4.4
Nc1ccc(CCNc2ncnc3c2ncn3[C@@H]2O[C@H](CO)[C@@H](O)[C@H]2O)cc1	1.5	1.2	-2.9	-1.0	-1.9	-0.4
COc1ccc(Nc2cc(C)c3ccccc3n2)cc1	-14.3	1.5	11.3*	0.5	-0.8	-0.8
CN1CCCN(C(=O)CSc2ccccc2)CC1	3.9	0.1	-0.4	-0.2	-0.7	-1.2
COc1ccc(-c2noc(-c3cccnc3)n2)cc1OC	-2.2	1.6	8.9	3.6	-1.0	1.1
Cc1cccc(C)c1NC(=O)CN(c1c(C)cccc1C)S(C)(=O)=O	/	0.3	1.7	5.0*	-0.3	1.7
COc1cccc(C=C2Cc3ccccc3C2=O)c1	/	1.2	10.1	/	-1.1	3.2
COc1ccccc1NC(=S)OC1CCC12CCC(c1ccccc1)CC2 (stereo not drawn)	/	-0.1	1.7	/	-1.2	1.0
CCc1ccc(-c2cn3nc(C)c(C)nc3n2)cc1	-19.8	-2.0	-7.8	-2.5	-2.5	-0.7
O=C1CC(NS(=O)(=O)c2ccc([N+](=O)[O-])cc2)CN1c1cccc(F)c1 (stereo not drawn)	2.1	1.6	-1.7	0.6	-0.7	0.1
CC(=O)Nc1cccc(-c2csc(Nc3cc(C)ccn3)n2)c1	-11.3	3.5	10.9*	1.4	-1.2	0.5
Cc1ncc2c(c1OC(=O)c1ccccc1)COC(C)(C)OC2	-12.0	-0.2	1.4	5.1*	-1.4	-0.1
O=C(Nc1ccc(-n2cnnn2)cc1)c1cn2ccccc2n1	1.5	/	/	0.5	/	/
O=C(Cn1cc2c(n1)CCCC2)N1CCc2ccccc21	-11.1	-0.5	-4.1	4.5*	0.8	1.3

Compound activity: PubChem BioAssay, several laboratories
